Vaccinia Venus: qHTS for Stage-Specific Inhibitors of Vaccinia Orthopoxvirus: Venus Reporter Primary qHTS; Vaccinia virus Venus reporter expression, fluorescence; Potency, µM (titrated, usually from 36.5 µM), without a hit: at the highest dose activity change, negative = inhibition, most hits filed as inhibitors; 0.46% of 330,000 active; AID 720580, 2013; calls by dose curve; tested in A549 cells; also: nearly all actives have a fitted effect of over 30% in size
HCV inh: qHTS Assay for Inhibitors of Hepatitis C Virus (HCV); 3.4% of 340,000 active; Potency, µM (highest dose often 41.8 µM), for inactives: at the highest dose activity change, negative = inhibition, actives largely listed as inhibitors; Huh7.5.1 HCVcc-Cre infection, luciferase reporter, 44 h; active = well fitted inhibition curve with a large enough effect; inconclusive = small, poorly fitted or top-dose-only effect, or another doubt; inactive = no such curve, though single readings can be large or run the other way
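HCVcc-Cre virus at an moi near 0.5 was added right after compound to cells cultured 4 h from seeding (1,000 cells/well). Luciferase activity was determined 44 h later, 15 min after substrate addition at RT.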
Vaccinia mCherry: qHTS for Stage-Specific Inhibitors of Vaccinia Orthopoxvirus: mCherry Reporter Primary qHTS | Vaccinia virus mCherry reporter infection, fluorescence | 0.63% of 310,000 active | Potency, µM (top dose mostly 36.5 µM), without a hit: at the highest dose activity change, negative = inhibition, hits mostly inhibitors; calls by dose curve; tested in A549 cells; also: nearly all actives have a fitted effect of over 35% in size
Active calls of the source: *; i = inactive; u = inconclusive; x = no result shown; ! = not confirmed by another sample; [ ] = another dose, or the depositor's remark. In the library only some 3.3% were active in any assay of this set; here they are far more common. % is scaled to controls: 0 for no effect and ±100 for the full control effect; potency is read from the fitted curve at half-maximal effect.

SMILES | Vaccinia Venus | HCV inh | Vaccinia mCherry
CC(C)(C)NC(=O)C(c1ccc(-c2ccccc2)cc1)N(C[C@H]1CC[C@@H]([C@@H]2CC[C@H](CO)O2)O1)C(=O)c1ccc2ccccc2c1 (stereo partly drawn) | -10% | u | -7%
C[C@H](NC(=O)c1nc[nH]c1C(=O)N[C@H](C)c1ccccc1)C(=O)OC(C)(C)C | -30% | 13µM* | u
Cc1ccc(Nc2ncc(C(=O)NCCCN3CCN(C)CC3)c3ccccc23)cc1Cl | -13% | 10µM* | -19%
COc1ccc(CCNc2ncnc3sccc23)cc1OC | -18% | u | -13%
Cc1ccccc1C(=O)O/N=C/c1c(N2CCOCC2)n(C)c2ccccc12 | x | 1µM* | x
CCOC(=O)C1=C(C)NC(=O)NC1c1ccc2c(c1)OCO2 (stereo not drawn) | 0% | -2% | -11%
CSc1nnc(NC(=O)c2nc(S(=O)(=O)Cc3cccc(C)c3)ncc2Cl)s1 | 2% | 13µM* | -7%
CCCNC(=O)C1(C)CCCN(Cc2ccc3ccccc3c2)C1 (stereo not drawn) | 0% | x | 27%
CCOc1ccc(CCNC(=O)c2ccc(C)c(S(=O)(=O)N3CCOCC3)c2)cc1OCC | -21% | 10µM* | -4%
CC(CCC(C)[n+]1cccc(Br)c1)[n+]1cccc(Br)c1 (stereo not drawn) | 3% | x | i
O=C(C1CCCN(S(=O)(=O)c2cccs2)C1)N1CCN(c2cccc(Cl)c2)CC1 (stereo not drawn) | -10% | x | -19%
Cc1ccc(N2C(N)=C(C#N)C(c3cccnc3)C3=C2CCCC3=O)cc1 (stereo not drawn) | -5% | -7% | 0%[1.46 µM]
CC(C)Cc1nc2cc(NS(=O)(=O)N(C)C)cc(C(=O)N3CCc4ccccc4C3)c2n1C | 7% | x | -10%
Cc1cc(Oc2ccccc2)nc(NCc2ccccc2)n1 | -14% | u | -5%
Cc1nc(CN(C)C(=O)c2cc(COc3ccc4ncccc4c3)on2)cs1 | -18% | u | -9%
COc1cc(-c2cnc3ccccc3c2)cc2c1OCCN(C(=O)CCC(=O)c1ccc(F)cc1)C2 | -2% | x | -8%
CCn1cc(CN2Cc3ccccc3OC(c3ccccc3OC)C2)c(C)n1 (stereo not drawn) | -7% | x | -14%
CC(Sc1nc(-c2ccccc2)cc(C(F)(F)F)n1)C(=O)NCc1ccco1 (stereo not drawn) | -12% | 11µM* | -25%
O=C(CNCc1ccccc1)NCCCN1CCCC1=O | -3% | 14% | 5%
CC(C)Cn1c(N)c(C(=O)COC(=O)c2ccc3c(c2)OCCO3)c(=O)n(C)c1=O | x | 7.1µM* | x
O=C(c1ccc(F)cc1)C(CN1CCOCC1)c1ccccc1 (stereo not drawn) | 13µM* | 11µM* | 14µM*
CCCn1nc(NC(=O)c2cccs2)c2cc3ccccc3nc21 | x | 11µM* | x
Cc1ccc(-n2ncc3c(N4CCCC4)ncnc32)c(C)c1 | x | 6% | x
O=[N+]([O-])c1ccc(SCc2ccco2)cc1N1CCOCC1 | -4% | -24% | -23%
CCCCCCCC[n+]1cccc2c3ccccc3ccc21 | u | 1.4µM* | -27%
SMILES | Vaccinia Venus | HCV inh | Vaccinia mCherry
CC(CCCN1CCCC1)Nc1ccnc2cc(Cl)ccc12 (stereo not drawn) | -8% | u | u
COc1cccc(C(C)(O)c2nc(-c3cccc(NC(C)=O)c3)cs2)c1 (stereo not drawn) | -15% | x | 1%
COc1cc(OC)cc(-c2cc3ncccc3cn2)c1 | -13% | 11µM* | -11%
COc1ccc(OC)c(CCNC(=O)CCCc2nnc3n(C)c(=O)c4sccc4n23)c1 | 4% | 11% | 1%
COCC(=O)N1CCc2ccc(NC(=O)c3ccc(C(F)(F)F)cc3)cc2C1 | -13% | u | i
O=C(CCl)N1CCN(S(=O)(=O)c2ccc3c(c2)CCC3)CC1 | x | 14µM* | x
COc1ccc(CNC(=O)N2CCc3nc(Nc4cc(OC)c(OC)c(OC)c4)ncc3C2)cc1 | -26% | x | 12%
COc1ccc(NC(=O)COc2ccc(CNCCCN3CCOCC3)cc2OC)cc1 | -4% | u | -13%
O=S(=O)(Nc1ccc(Br)cn1)c1ccc2ccccc2c1 | -23% | 8% | -19%
CCOc1ccc(CCNC(=O)C2CCCN(S(=O)(=O)N(C)c3ccc(F)cc3)C2)cc1 (stereo not drawn) | -25% | x | -12%
CC(=O)N1CCN(c2ccc(NC(=O)c3ccc4c(c3)OCO4)cc2)CC1 | 6% | 10% | -5%
CCc1ccc(-n2c(CCC(=O)O)ccc2-c2ccc(F)cc2)cc1 | -1% | x | 3%
O=C(c1ccco1)N1CCN(C(=O)c2cn(-c3ccccc3)nc2-c2ccccc2)CC1 | x | -19% | x
Cc1nn(-c2ccc(N3CCCC3)nn2)c(C)c1CCC(=O)NCc1ccc(OC(C)C)cc1 | 1% | x | 2%
CCOCCCNC(=O)C1(O)c2ccccc2NC(=O)N1c1ccc(Cl)cc1 (stereo not drawn) | x | 12% | x
Cc1nn(-c2ccccc2)c2c1C(O)n1c(nc3ccccc31)S2 (stereo not drawn) | -12% | 11µM* | i
c1ccc(-c2cn(-c3ccccc3)c3ncnc(N4CCCCC4)c23)cc1 | 0% | u | i
CCOC(=O)c1[nH]c2ccccc2c1NC(=O)c1ccccc1OCC | -30% | x | u
CN(c1ccc(OCC(=O)Nc2ccc(S(N)(=O)=O)cc2)cc1)S(=O)(=O)c1ccc(F)cc1 | -29% | u | -11%
COc1ccc(/C(N)=N/OC(=O)c2c(-c3ccccc3Cl)noc2C)cc1OC | u | 13µM* | -11%
O=[N+]([O-])c1ccc(O)c(/C=N/Nc2nn[nH]n2)c1 | -9% | 3% | i
O=S(=O)(c1cccc2ccccc12)N1CCN(c2nc(-c3cccs3)nc3ccccc23)CC1 | -15% | x | i
CN(CC1COc2ccccc2O1)c1nc(-c2cccnc2)nc2ccccc12 (stereo not drawn) | -15% | 11µM* | u
O=[N+]([O-])c1ccc(Cl)c(/C=N/N2CCN(Cc3ccc(Cl)cc3)CC2)c1 | x | 6% | x
CCCCNC1C(CC)C(CCC)C(C#N)(C#N)C1(C#N)C#N (stereo not drawn) | -26% | 13µM* | x
SMILES | Vaccinia Venus | HCV inh | Vaccinia mCherry
CCOC(=O)c1sc2nccc(N(C)C)c2c1N=CNOCc1ccccc1 | -14% | 7.9µM* | -27%
Cc1cc(C(C)(C)C)oc1C(=O)N(CC(=O)NC1CCCC1)c1ccc(F)cc1 | -22% | u | -2%
Fc1ccc(Nc2nc(NCc3ccco3)c3ccccc3n2)cc1 | x | 10µM* | x
CCCCOc1ccc(CNn2c(C)nc3ccccc3c2=O)cc1 | -4% | 10µM* | -5%
Cc1ccc(CSc2nc(-c3ccc(C(C)(C)C)cc3)nc3cc(=O)[nH]n23)cc1 | -14% | x | -20%
O=C(Cc1ccc(Br)cc1)Nc1cccc(S(=O)(=O)N2CCCCC2)c1 | u | x | -27%
O=[N+]([O-])c1cc(Cl)ccc1Nc1nc(Nc2ccc(Cl)cc2[N+](=O)[O-])nc(N2CCOCC2)n1 | -13% | x | 10%
CC(=O)N1CCc2c(sc3c2c(=O)n(CCc2ccccc2)c(=O)n3Cc2ccccc2C)C1 | -23% | x | -27%
O=C(CSc1nc2ccccc2n1-c1ccccc1)Nc1ncc(Cl)cc1Cl | 20% | u | 6.3µM*
